HCV inhibitor = blocks hepatitis C virus; AID 651820; hit rate 3.4% among 340,000; Huh7.5.1 HCVcc-Cre infection, luciferase reporter, 44 h; Potency, µM (highest dose often 41.8 µM), without a hit: top-dose activity change, negative = inhibition, usual class: inhibitors; note: potency is the fitted concentration of half-maximal effect
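Compounds are dispensed onto cells plated 4 h earlier at 1,000 per well, with HCVcc-Cre virus (about 0.5 moi) added next. Following 44 h of culture, luminescent signal is measured for 15 sec after 15 min with substrate at room temperature.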
VACV Venus inh = inhibitors of vaccinia virus (Venus reporter); Vaccinia virus Venus reporter expression, fluorescence; hit rate 0.46% among 330,000; AID 720580; Potency, µM (series often up to 36.5 µM), for the others: top-dose activity change, negative = inhibition, most hits filed as inhibitors; calls by dose curve; tested in A549 cells; note: potency is the fitted concentration of half-maximal effect; nearly all actives have a fitted effect of over 30% in size
HCMV antiviral = human cytomegalovirus inhibition | HFF cells, HCMV-luciferase reporter, 72 h; hits give low values | hit rate 4.5% among 410,000 | activity change, negative = inhibition, % at 57.5 µM; in the data active = activity change below about -60%; inconclusive = no clear call, values can overlap the other calls; inactive = above about -39%
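HFF cells seeded 16 h at 37C, treated with compounds, infected with luciferase-reporter HCMV at MOI 1 PFU/cell; luciferase read at 72 h post infection, normalized to buffer-only and Salinomycin controls.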
VACV mCherry inh = inhibitors of vaccinia virus infection (mCherry reporter signal); Vaccinia virus mCherry reporter infection, fluorescence; Potency, µM (top dose mostly 36.5 µM), without a hit: top-dose activity change, negative = inhibition, hits mostly inhibitors; hit rate 0.63% among 310,000; calls by dose curve; tested in A549 cells; note: potency is the fitted concentration of half-maximal effect; nearly all actives have a fitted effect of over 35% in size
FMDV antiviral = antivirals against foot and mouth disease virus. FMDV antiviral cell-based qHTS. Potency, µM (series often up to 57.9 µM), without a hit: at the highest dose activity change, negative = inhibition, actives largely listed as inhibitors. hit rate 1.2% among 410,000. AID 1159524; calls by dose curve; tested in HEK293T cells; note: read-out not given here; potency is the fitted concentration of half-maximal effect; nearly all actives have a fitted effect of over 45% in size
Sm TGR block = inhibitors of Schistosoma mansoni thioredoxin glutathione reductase. purified TGR, DTNB reduction, TNB absorbance 405 nm. Potency, µM (titrated, usually from 114 µM), for inactives: top-dose activity change, negative = inhibition, actives largely listed as inhibitors. Q962Y6. hit rate 3% among 360,000. AID 485364; note: potency is the fitted concentration of half-maximal effect; nearly all actives have a fitted effect of over 60% in size
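Kinetic colorimetric format: TGR-catalysed, NADPH-driven DTNB reduction monitored via TNB absorbance. Enzyme dispensed at 20 nM; compound exposure 15 min at room temperature before reaction start.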
An asterisk follows results filed as active; i = inactive; ? = inconclusive; nt = not tested or not shown; ! = not confirmed by another sample; [ ] = dose if it differs, or a comment. In the library only some 9.3% were active in any assay of this set; here they are far more common. Unless noted, calls come from the whole dose curve; as a rule, active = well fitted curve in the direction sought with a large enough effect; inconclusive = small, poorly fitted or top-dose-only effect, or another doubt; inactive = no such curve, though single readings can be large; an effect the other way counts as inactive or inconclusive. % is set by controls: 0 for no effect and ±100 for the full control effect.

SMILES | HCV inhibitor | VACV Venus inh | HCMV antiviral | VACV mCherry inh | FMDV antiviral | Sm TGR block
CSc1ccc2c(c1)C(N1CCN(C)CC1)Cc1ccc(F)cc1S2 (stereo not given) | ? | nt | -10 | nt | -22% | nt
COc1ccccc1NC(=O)N(Cc1ccco1)Cc1cc2c(C)ccc(C)c2[nH]c1=O | ? | -12% | 36 | nt | -20% | 32µM*
CCOc1ccc(NC(=O)C(c2ccccn2)N(C(=O)CCl)c2ccc(OCC)cc2)cc1 (stereo not given) | 0% | -13% | nt | i | 16% | 45µM*
Cc1ccccc1CC1(CO)CCCN(Cc2ccccc2Cl)C1 (stereo not given) | 13% | -8% | 3 | -15% | -7% | 25µM*
Cc1cc(C)nc(N(C#N)Cc2ccccc2C)n1 | 4% | -5% | -26 | i | 20% | nt
CCOC(=O)c1sc(N(Cc2ccccc2)C(=O)COC(=O)c2ccccc2O)nc1C | 0% | -12% | 12 | i | 21% | -8%
Cc1ccc(S(=O)(=O)Nc2nc3ccccc3nc2NCc2ccco2)cc1 | 1% | 12% | 39 | i | nt | 13µM*
CC(C)CN1CCC(=O)N(CCN=[N+]=[N-])CC1 | 13% | -5% | 32 | -15% | -20% | 4%
Cn1ncc(Cl)c1C(=O)NC(=S)Nc1sc2c(c1C#N)CCCCC2 | -5% | -3% | -60* | -15% | -1% | ?
COC(=O)c1ccc(NC(=O)c2cccc(OC)c2)cc1 | ? | -28% | -33 | -7% | 18% | 1%
Cc1cccn2c(=O)c3cc(C(=O)NC4CCCC4)c(=N)n(Cc4ccc(F)cc4)c3nc12 | 11µM* | 9%[7.34 µM] | -16 | -5%[7.34 µM] | -12% | -17%
Cn1c(CN2CCCCC2)nc2cc(NC(=O)c3ccc(F)cc3)ccc21 | 10µM* | nt | -62* | nt | ? | -1%
CC1(OC(=O)C2CCCC2)C(=O)C=C2C=C(c3ccsc3)N(CCN3CCOCC3)C=C2C1=O (stereo not given) | nt | nt | nt | nt | nt | -13%
O=C(NCCCn1ccnc1)c1cccc(S(=O)(=O)Nc2ccc(Br)cc2)c1 | -5% | -13% | -5 | -27% | 43% | 0%
Cc1ccc(CSc2nnc(SCC(=O)N/N=C/c3c[nH]c4ccccc34)s2)cc1 | -9% | -10% | -73* | i | 6% | -4%
C[C@@H](NC(=O)c1[nH]cnc1C(=O)Nc1cccc(Cl)c1)c1ccccc1 | 0% | -25% | -79* | -3% | 0% | -17%
CCn1c(C(=O)N2CCC(C(=O)N3CCN(c4ccccn4)CC3)CC2)cc2sccc21 | ? | -13% | -2 | i | 0% | -1%
CC1(C)C2CC=C(/C=N/NC(=S)Nc3cccnc3)C1C2 (stereo not given) | 5% | -10% | 8 | i | -17% | 2%
CC(=O)NC(Cc1ccccc1F)C(=O)NC1CCN(c2ncccc2[N+](=O)[O-])CC1 (stereo not given) | 7% | nt | -33 | nt | -3% | 2%
COc1cc(CN2CCCCCC2)cc(OC)c1 | 7% | -11% | 35 | -12% | -9% | 100µM*
CCC1=[N+](CC(=O)c2ccc(C)cc2)CCn2c(C)ccc21 | ? | -23% | -63* | ? | -23% | -34%
CC1(C)CC(NC(=O)COc2ccccc2Cl)CC(C)(C)N1 | 26% | nt | ? | nt | -7% | nt
CC1(C)Cc2nc3oc4c(N(CCO)Cc5ccccc5)ncnc4c3cc2CO1 | ? | nt | ? | nt | 32µM* | 1%
COCCNC(=S)N/N=C/c1ccccc1C(=O)O | 16% | -13% | -5 | -20% | 9% | 0%
CC(=O)c1c(C)[nH]c(C(=O)OCc2cccc(C)c2)c1C | 16µM* | -8% | -16 | i | 12% | 1%
Fc1ccc(/C=C2\CCCC3=C2Nc2ncnn2C3c2ccc(F)cc2)cc1 (stereo not given) | ? | 18µM* | 18 | ? | ? | ?
CC1=NN(c2ccc(C(=O)O)cc2)C(=O)/C1=C\c1ccc(OC(=O)c2cccs2)cc1 | 5% | 0% | 20 | 3% | 4% | -8%
CN(CCO)c1cc(N(C)CCO)c([N+](=O)[O-])cc1[N+](=O)[O-] | -9% | -9% | -35 | -9% | -2% | -8%

Compound activity deposited in PubChem BioAssay by National Center for Advancing Translational Sciences (NCATS).
